Columns and labels:
Experiment in all cases: DAPPL (digital affinity profiling via proximity ligation, sequencing); 10 mM Tris-HCl pH 7.5, 50 mM NaCl, 1 mM DTT, 4% glycerol, room temperature, 30 min; GST-TFs on glutathione beads, 16-mer random dsDNA library, 0.1% formaldehyde crosslink after washing; high values mean tight binding
Settings in all cases: protein: recombinant; tags: N-terminal GST; dsDNA, one strand shown
[1] = molecular target: T1, GABPA (Homo sapiens, UniProt Q06546 1-454)
T1 sequence: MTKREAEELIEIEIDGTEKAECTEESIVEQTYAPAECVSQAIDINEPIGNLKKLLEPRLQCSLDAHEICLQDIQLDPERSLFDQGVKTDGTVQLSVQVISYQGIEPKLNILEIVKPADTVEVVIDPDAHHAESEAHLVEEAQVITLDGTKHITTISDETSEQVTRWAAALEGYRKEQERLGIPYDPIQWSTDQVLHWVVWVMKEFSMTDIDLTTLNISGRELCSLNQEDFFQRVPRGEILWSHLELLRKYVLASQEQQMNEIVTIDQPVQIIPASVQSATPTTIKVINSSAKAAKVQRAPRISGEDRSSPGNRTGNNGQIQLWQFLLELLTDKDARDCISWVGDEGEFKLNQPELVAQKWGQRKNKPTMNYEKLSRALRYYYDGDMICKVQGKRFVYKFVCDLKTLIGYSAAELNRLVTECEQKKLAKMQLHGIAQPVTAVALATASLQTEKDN
Method in brief: (§1)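 Beads coated with glutathione captured GST-fused human transcription factors that had been expressed in yeast, and the factors were then given DNA barcodes and pooled with a tag-only sample. The pools were incubated with 200 nmole of a random double-stranded 16-mer DNA library in Tris/NaCl/DTT/glycerol buffer for 30 min at room temperature, washed, crosslinked with 0.1% formaldehyde and proximity-ligated with BsaI/T4 ligase at 37 °C for 1 h. PCR amplification and Illumina NextSeq500 sequencing came last. Binding signal is each hexamer's read frequency for a factor divided by its frequency for the tag-only sample.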

[2] = molecular target: T2, ERG (Homo sapiens, UniProt P11308 1-479)
T2 sequence: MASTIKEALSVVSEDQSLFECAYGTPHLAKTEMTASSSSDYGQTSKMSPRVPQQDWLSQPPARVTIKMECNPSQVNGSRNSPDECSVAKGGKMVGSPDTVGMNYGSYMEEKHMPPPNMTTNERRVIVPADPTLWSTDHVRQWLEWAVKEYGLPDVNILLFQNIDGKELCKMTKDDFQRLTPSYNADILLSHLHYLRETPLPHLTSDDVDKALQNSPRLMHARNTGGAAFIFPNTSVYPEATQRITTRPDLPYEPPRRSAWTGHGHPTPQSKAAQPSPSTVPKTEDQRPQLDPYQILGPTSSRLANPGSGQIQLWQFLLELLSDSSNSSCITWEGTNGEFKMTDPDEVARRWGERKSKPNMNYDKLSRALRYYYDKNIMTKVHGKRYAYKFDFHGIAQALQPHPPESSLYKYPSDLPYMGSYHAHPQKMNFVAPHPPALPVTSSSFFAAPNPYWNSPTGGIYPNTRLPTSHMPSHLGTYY
Method in brief: as §1

[3] = molecular target: ELF1 (Homo sapiens, UniProt P32519 1-619)
Method in brief: as §1

[4] = molecular target: T3, EHF (Homo sapiens, UniProt Q9NZC4 1-300)
T3 sequence: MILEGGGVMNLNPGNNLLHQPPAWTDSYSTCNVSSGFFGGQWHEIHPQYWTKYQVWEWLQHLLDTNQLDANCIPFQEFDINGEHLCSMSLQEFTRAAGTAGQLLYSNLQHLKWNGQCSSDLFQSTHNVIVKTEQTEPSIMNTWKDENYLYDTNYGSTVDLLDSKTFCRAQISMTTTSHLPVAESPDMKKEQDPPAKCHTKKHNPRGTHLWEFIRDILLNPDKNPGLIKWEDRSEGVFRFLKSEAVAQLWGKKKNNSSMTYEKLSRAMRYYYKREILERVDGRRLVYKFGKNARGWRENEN
Method in brief: as §1

[5] = molecular target: SPIB (Homo sapiens, UniProt Q01892 1-262)
Method in brief: as §1

[6] = molecular target: T4, ELK3 (Homo sapiens, UniProt P41970 1-407)
T4 sequence: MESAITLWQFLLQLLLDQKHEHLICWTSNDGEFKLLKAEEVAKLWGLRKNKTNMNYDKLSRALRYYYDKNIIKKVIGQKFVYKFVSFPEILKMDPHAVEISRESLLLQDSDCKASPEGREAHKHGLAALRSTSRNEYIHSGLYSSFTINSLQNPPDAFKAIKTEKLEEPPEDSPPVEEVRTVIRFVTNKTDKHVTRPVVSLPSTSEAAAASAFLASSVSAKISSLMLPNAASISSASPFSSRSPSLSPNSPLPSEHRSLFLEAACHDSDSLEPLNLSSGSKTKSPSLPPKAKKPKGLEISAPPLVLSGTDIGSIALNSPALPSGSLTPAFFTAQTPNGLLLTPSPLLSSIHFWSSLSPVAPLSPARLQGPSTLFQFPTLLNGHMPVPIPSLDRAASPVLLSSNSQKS
Method in brief: as §1

[7] = molecular target: ETV5 (Homo sapiens, UniProt P41161 1-510)
Method in brief: as §1

[8] = molecular target: T5, SPIC (Homo sapiens, UniProt Q8N5J4 1-248)
T5 sequence: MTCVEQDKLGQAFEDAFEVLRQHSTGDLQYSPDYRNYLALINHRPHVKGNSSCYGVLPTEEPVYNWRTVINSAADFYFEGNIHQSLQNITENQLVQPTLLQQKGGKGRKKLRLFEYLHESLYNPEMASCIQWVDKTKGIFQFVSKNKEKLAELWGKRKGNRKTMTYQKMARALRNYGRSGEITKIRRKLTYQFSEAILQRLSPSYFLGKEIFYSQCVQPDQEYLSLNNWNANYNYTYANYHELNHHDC
Method in brief: as §1

[9] = molecular target: T6, ELF3 (Homo sapiens, UniProt P78545 1-371)
T6 sequence: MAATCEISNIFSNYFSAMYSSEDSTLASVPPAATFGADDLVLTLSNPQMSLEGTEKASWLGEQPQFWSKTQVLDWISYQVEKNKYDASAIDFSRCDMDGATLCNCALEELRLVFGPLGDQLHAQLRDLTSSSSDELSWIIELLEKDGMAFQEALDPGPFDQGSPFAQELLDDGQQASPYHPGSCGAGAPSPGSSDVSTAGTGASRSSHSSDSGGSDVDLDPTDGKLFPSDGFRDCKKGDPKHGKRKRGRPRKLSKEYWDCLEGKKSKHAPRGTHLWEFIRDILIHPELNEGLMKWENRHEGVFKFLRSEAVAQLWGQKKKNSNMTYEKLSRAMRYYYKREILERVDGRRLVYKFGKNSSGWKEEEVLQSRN
Method in brief: as §1

[10] = molecular target: ETV1 (Homo sapiens, UniProt P50549 1-477)
Method in brief: as §1

[11] = molecular target: T7, ERF (Homo sapiens, UniProt P50548 1-548)
T7 sequence: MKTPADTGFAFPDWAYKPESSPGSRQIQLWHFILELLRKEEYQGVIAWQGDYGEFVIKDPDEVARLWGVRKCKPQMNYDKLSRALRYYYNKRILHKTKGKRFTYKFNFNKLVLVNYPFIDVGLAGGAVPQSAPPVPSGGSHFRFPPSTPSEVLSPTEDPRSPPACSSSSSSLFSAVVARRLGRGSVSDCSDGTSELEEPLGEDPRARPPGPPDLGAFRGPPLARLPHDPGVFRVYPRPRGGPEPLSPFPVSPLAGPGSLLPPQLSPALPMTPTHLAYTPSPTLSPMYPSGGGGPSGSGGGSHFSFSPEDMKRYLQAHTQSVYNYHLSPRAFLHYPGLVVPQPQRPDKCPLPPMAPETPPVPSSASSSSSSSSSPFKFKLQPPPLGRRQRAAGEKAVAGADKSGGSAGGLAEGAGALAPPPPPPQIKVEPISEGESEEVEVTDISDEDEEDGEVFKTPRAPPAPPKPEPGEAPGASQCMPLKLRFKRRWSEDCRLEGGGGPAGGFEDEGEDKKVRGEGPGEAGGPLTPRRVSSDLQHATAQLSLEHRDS
Method in brief: as §1

[12] = molecular target: T8, ETV3L (Homo sapiens, UniProt Q6ZN32 1-361)
T8 sequence: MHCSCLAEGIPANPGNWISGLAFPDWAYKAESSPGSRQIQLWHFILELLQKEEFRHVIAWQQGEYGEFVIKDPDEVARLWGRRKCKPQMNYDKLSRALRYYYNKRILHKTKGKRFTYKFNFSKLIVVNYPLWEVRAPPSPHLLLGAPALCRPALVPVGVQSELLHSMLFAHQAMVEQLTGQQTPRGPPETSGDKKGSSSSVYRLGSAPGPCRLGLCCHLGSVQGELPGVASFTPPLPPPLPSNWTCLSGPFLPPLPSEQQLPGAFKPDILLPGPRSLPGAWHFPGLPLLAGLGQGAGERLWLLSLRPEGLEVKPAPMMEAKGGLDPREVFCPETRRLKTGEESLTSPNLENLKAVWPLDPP
Method in brief: as §1

[13] = molecular target: T9, ETS2 (Homo sapiens, UniProt P15036 1-469)
T9 sequence: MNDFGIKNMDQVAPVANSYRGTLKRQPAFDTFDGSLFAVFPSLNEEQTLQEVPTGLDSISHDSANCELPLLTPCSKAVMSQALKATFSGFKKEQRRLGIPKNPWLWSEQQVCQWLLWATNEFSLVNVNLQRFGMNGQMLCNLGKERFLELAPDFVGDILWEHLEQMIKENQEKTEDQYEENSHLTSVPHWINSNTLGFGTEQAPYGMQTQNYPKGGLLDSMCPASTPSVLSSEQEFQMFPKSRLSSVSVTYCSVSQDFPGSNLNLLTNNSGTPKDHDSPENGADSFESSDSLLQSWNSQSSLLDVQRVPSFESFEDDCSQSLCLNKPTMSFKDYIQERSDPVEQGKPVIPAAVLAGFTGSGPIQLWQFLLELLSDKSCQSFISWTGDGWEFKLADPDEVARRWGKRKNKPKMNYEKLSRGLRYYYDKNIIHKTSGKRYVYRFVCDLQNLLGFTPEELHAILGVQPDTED
Method in brief: as §1

[14] = molecular target: T10, ETV7 (Homo sapiens, UniProt Q9Y603 1-341)
T10 sequence: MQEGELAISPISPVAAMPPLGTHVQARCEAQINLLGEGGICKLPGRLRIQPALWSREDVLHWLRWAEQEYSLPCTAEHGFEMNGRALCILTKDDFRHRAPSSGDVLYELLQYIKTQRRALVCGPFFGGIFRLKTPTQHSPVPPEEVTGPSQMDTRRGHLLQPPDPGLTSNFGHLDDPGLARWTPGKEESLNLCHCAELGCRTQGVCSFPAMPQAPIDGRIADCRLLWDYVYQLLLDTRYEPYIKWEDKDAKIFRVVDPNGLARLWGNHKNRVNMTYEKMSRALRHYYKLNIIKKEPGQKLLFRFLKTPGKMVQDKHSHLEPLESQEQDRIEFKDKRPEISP
Method in brief: as §1

[15] = molecular target: ETV6 (Homo sapiens, UniProt P41212 1-452)
Method in brief: as §1

ETV5, sequence (P41161 whole entry): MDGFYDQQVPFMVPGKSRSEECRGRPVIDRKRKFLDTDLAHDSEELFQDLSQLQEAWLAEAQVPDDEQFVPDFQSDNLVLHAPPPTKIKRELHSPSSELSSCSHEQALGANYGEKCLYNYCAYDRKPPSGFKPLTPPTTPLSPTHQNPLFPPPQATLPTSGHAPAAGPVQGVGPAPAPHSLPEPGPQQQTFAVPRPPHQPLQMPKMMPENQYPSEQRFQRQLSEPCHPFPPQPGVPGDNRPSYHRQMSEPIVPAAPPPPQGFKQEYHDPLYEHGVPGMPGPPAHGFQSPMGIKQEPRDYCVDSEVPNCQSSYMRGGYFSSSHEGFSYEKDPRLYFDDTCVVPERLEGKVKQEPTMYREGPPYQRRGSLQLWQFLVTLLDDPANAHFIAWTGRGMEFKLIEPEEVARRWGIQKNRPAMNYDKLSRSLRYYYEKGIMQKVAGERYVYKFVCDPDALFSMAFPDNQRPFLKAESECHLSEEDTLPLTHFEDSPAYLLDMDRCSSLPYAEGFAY
ETV1, sequence (P50549 whole entry): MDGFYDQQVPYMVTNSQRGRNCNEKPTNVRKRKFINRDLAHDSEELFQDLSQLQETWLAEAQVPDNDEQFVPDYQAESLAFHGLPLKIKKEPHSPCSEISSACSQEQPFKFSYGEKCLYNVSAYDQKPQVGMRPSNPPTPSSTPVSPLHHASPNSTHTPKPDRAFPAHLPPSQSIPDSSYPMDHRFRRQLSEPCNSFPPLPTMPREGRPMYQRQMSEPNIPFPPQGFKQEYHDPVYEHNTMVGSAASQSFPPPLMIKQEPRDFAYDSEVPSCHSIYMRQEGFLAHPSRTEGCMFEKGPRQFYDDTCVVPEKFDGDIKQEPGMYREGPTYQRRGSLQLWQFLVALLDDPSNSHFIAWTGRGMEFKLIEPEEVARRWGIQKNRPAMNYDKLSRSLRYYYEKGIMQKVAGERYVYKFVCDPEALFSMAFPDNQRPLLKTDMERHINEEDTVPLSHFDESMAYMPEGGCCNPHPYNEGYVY
ELF1, sequence (P32519 whole entry): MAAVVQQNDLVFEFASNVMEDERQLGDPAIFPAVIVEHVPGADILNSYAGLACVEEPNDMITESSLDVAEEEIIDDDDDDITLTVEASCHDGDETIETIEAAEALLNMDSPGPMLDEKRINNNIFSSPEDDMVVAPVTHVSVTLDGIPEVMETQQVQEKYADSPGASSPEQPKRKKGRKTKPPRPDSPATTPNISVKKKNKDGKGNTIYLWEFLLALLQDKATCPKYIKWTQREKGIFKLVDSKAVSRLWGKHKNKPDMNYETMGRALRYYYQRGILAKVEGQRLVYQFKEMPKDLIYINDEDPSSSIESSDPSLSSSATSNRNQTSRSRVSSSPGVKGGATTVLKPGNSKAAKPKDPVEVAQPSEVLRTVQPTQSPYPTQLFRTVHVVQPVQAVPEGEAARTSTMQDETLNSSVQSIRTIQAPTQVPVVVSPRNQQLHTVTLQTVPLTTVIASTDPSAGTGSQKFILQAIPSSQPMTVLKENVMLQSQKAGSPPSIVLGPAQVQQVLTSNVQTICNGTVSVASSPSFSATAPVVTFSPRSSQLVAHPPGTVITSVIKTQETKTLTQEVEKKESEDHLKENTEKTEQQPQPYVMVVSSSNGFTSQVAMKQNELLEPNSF
ETV6, sequence (P41212 whole entry): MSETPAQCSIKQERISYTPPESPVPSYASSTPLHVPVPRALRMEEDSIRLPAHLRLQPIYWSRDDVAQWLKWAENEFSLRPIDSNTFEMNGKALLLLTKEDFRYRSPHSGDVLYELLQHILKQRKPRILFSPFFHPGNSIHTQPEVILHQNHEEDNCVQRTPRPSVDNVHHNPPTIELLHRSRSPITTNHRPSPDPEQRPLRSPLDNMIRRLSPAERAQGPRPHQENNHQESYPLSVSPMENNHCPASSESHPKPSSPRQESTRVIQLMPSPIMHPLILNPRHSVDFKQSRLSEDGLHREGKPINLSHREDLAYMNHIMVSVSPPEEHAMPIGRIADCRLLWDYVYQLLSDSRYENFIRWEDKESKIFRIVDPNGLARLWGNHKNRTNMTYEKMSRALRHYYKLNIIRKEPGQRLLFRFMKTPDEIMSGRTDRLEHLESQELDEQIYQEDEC
SPIB, sequence (Q01892 whole entry): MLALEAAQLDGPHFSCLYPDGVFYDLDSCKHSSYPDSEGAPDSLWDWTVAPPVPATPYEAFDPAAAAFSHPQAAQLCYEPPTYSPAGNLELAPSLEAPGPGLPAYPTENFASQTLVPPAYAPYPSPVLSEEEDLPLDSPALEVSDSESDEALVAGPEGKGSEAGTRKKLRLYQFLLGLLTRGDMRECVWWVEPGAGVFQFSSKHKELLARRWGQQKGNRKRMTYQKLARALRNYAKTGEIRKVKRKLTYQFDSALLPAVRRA

ATAGGC
binding signal [1]: 1.01 fold enrichment (6-mer frequency, TF over GST control)
binding signal [2]: 1.01 fold enrichment (6-mer frequency, TF over GST control)
binding signal [3]: 1.03 fold enrichment (6-mer frequency, TF over GST control)
binding signal [4]: 1.04 fold enrichment (6-mer frequency, TF over GST control)
binding signal [5]: 1.11 fold enrichment (6-mer frequency, TF over GST control)
binding signal [6]: 1.02 fold enrichment (6-mer frequency, TF over GST control)
binding signal [7]: 1.1 fold enrichment (6-mer frequency, TF over GST control)
binding signal [8]: 1.06 fold enrichment (6-mer frequency, TF over GST control)
binding signal [9]: 1.07 fold enrichment (6-mer frequency, TF over GST control)
binding signal [10]: 1.01 fold enrichment (6-mer frequency, TF over GST control)
binding signal [11]: 1.04 fold enrichment (6-mer frequency, TF over GST control)
binding signal [12]: 1.02 fold enrichment (6-mer frequency, TF over GST control)
binding signal [13]: 1.01 fold enrichment (6-mer frequency, TF over GST control)
binding signal [14]: 1.01 fold enrichment (6-mer frequency, TF over GST control)
binding signal [15]: 1.04 fold enrichment (6-mer frequency, TF over GST control)
